# p-CIP stab down – compounds decreasing mouse p/CIP protein stability; Q05BA5; F442A p/CIP-EGFP cells, EGFP fluorescence, 16 h; decrease of EGFP signal, % at 10 µM; 0.01% of 290,000 active; AID 1984;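 active = EGFP signal decrease of at least 30% at 10 µM or well 3 SD below plate mean, unless failing retest; inactive = the rest, including hits failing retest or dose response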
# MsrA inhibitor – inhibitors of bovine MsrA; purified bovine MsrA, absorbance read-out; AID 651718; inhibition, % at 15.5 µM; 0.75% of 360,000 active; in the data active = inhibition above about 4.5%;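 also: 0% = vehicle wells with enzyme and 100% = reference inhibitor wells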
# bovine MsrA act – activates bovine MsrA enzyme | 0.3% of 360,000 active | purified bovine MsrA, absorbance read-out | activation, % at 10.6 µM; in the data active = activation above about 7.5%;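 also: 0% = vehicle and 100% = reference activator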
# 14-3-3 Bad PPI – disrupts binding of bovine 14-3-3 zeta to phospho-Bad peptide | P63103 | TR-FRET 14-3-3zeta/Dy647-pBad peptide displacement, 1 h | inhibition, % at 21.7 µM | 0.71% of 220,000 active;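 active = inhibition above about 70%, limit read from the data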;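 also: 0% = full 14-3-3 plus peptide FRET controls and 100% = background without 14-3-3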
# An asterisk follows results filed as active; . = no result given; [ ] = dose if it differs, or a comment. A selection: hits, their analogues and other compounds. The true share with any hit is near 1.4%.
SMILES,p-CIP stab down,MsrA inhibitor,bovine MsrA act,14-3-3 Bad PPI
C[C@H]1[C@@H](c2ccccc2)Oc2ccc(Cl)cc2S(=O)(=O)N1Cc1cccc(Cl)c1,.,-0.3,.,.
O=C(O)c1cccc(NC(=O)C2CC(=O)N(Cc3ccccc3)C2)c1 (stereo not drawn),-5.6,0.4,2.6,76.5*
COc1ccc(S(=O)(=O)Nc2ccc(F)cc2F)cc1C(=O)N1CCOCC1,1.5,1.0,-2.5,.
CCc1cc2c(nc1CC)CCCN2S(=O)(=O)c1cccs1,.,0.6,.,.
COc1ccc(-n2nc(C(=O)NCC(=O)Nc3ccccn3)c3ccccc3c2=O)cc1Cl,9.1,-1.4,-1.8,71.7*
Cc1nn2c(Nc3ccccc3)c3c(nc2c1-c1ccccc1)CCC3,-1.2,0.3,0.6,81.5*
CCN(CC)C(=O)C1CCCN(Cc2ccccc2C(F)(F)F)C1 (stereo not drawn),-11.3,-0.5,-2.8,70.9*
CC(C)CC(=O)N1CCN(Cc2cccc(F)c2)CC1,-1.6,-0.8,-1.4,78.7*
COc1cccc(N2CCN(C3C4CC5CC(C4)CC3C5)CC2)c1 (stereo not drawn),-19.0,0.1,0.4,87.8*
CC1OC(CC(=O)O)CC2=C1C(=O)c1c(O)cccc1C2=O (stereo not drawn),.,9.9*,66.9*,.
O=C(CCc1c[nH]c2ccccc12)Nc1ccc(Nc2cccnc2)c(Br)c1,.,1.2,.,.
CC(C)C(=O)Nc1cc(C(F)(F)F)ccc1N1CCOCC1,-14.0,2.0,-0.3,-2.6
Oc1ccc(C(c2nnnn2C2CCCC2)N2CCc3ccccc3C2)cc1 (stereo not drawn),15.2,0.0,-3.4,76.5*
CC(=O)N1CCN(c2ccc(N3CCN(Cc4ccccc4)[C@@H](C)C3)c(C)c2)[C@H](C)C1,.,1.2,.,.
O=c1oc2c(O)c(O)cc3c(=O)oc4c(O)c(O)cc1c4c23,-5.5,.,-7.2,97.5*[fluorescence artefact?]
COc1ccc(C(C(=O)NCc2ccccc2)n2c(-c3ccccn3)nc3ccccc32)cc1 (stereo not drawn),.,0.3,.,.
O=C(Cc1c[nH]c2ccccc12)Nc1ccc(Nc2cccnc2)c(-c2cccc(Cl)c2)c1,.,0.8,.,.
C/C=C/c1ccc(OCCn2cncn2)c(OC)c1,-2.7,-0.7,-4.4,83.7*
COc1ccc(NS(=O)(=O)c2cc(C(=O)N3CCCCCC3)ccc2C)cc1,.,-0.3,-1.6,.
Cc1c2cnccc2c(C)c2c1oc1ccccc12,.,-0.2,-0.1,.
O=S(=O)([O-])CCC[n+]1c(SCCCS(=O)(=O)O)sc2ccc(Cl)cc21,0.6,-0.8,3.4,92.5*[fluorescence artefact?]
Cc1nn(-c2ccccc2C(=O)O)c(=O)c2ccccc12,-10.5,-0.2,-0.7,82.1*
NC(=O)[C@@H]1CCCN1C(=O)[C@H](CCc1ccccc1)NC(=O)[C@H]1O[C@@H](n2cnc3c(N)ncnc32)[C@H](O)[C@@H]1O,.,0.8,.,.
CCCCN(C)C(=O)c1cc2cc3ccc(OC)cc3nc2s1,2.9,1.7,-13.7,83.7*[fluorescence artefact?]
COc1ccc(C(=O)NCC2CCN(C(=O)C(=O)c3cccs3)CC2)c(OC)c1,.,0.6,.,.
SMILES,p-CIP stab down,MsrA inhibitor,bovine MsrA act,14-3-3 Bad PPI
COc1cc(/C=N/NC(=O)c2cccc(N3CCCC3=O)c2)ccc1O,-12.1,5.4*,-3.9,.
COc1cc(/C=N/NC(=O)c2cnccn2)cc(OC)c1OC,0.9,2.3,-5.9,2.0
CC(C)(C)c1cccc(Oc2nn[nH]n2)c1,-8.2,0.0,-7.0,79.1*
O=C(Nc1ccc2oc(=O)ccc2c1)c1ccc(-c2cccc([N+](=O)[O-])c2)o1,-7.3,0.6,0.0,91.8*
CC(=O)N1CCN(c2ccc(N3CCN(C(C)=O)[C@@H](C)C3)c(C)c2)[C@H](C)C1,.,-1.2,.,.
COc1ccc(Cn2cnc([N+](=O)[O-])c2)cc1[N+](=O)[O-],-5.8,0.4,-9.5,98.5*
COc1cc(C(=O)Nc2ccccc2SCc2cc(=O)n3nc(C)sc3n2)cc(OC)c1OC,-4.5,0.7,-3.6,.
N#Cc1ccc2nc(-c3ccc(CN4CCC(c5nc6ccccc6[nH]5)CC4)cc3)c(-c3ccccc3)nc2c1,.,0.2,.,.
COC(=O)C1=C(C)N(Cc2cccc(C(F)(F)F)c2)C(=NCc2cc(OC)c(OC)c(OC)c2)NC1c1ccc(Cl)cc1 (stereo not drawn),.,-0.6,.,.
COc1ccc(CN(CCN2CCOCC2)C(=O)c2c(F)cccc2F)cc1OC,2.5,0.7,-2.1,80.0*
CC(C)C[C@H](NC(=O)c1ccc(Cl)c(Cl)c1)C(=O)N1CCC[C@H]1C(=O)NCc1ccccc1,.,-0.8,.,.
Cc1ccc(Cn2c(S(=O)(=O)O)nc3ccccc32)cc1,2.2,0.1,-1.3,80.6*
COc1ccc(-n2c(SCc3ccc([N+](=O)[O-])cc3)nnc2-c2ccc(C)cc2)cc1,-16.5,1.5,-4.6,91.5*[fluorescence artefact?]
Cn1c(-c2ccc3c(c2)OCO3)cnc1NCc1ccc(Cl)cc1,-10.8,-0.7,-0.7,77.5*
